The record followed here is ChEMBL document CHEMBL3988442, “University of Dundee, Small-Polar-MMV Screening Library” (2021).

Structures are written as SMILES. Hit rate of the full screen: of about 48,000 compounds, about 13,000 (27%) showed an effect of 50% or more. Some of the results follow.

This assay relates to Wolbachia pipientis. The assay is described as follows: Anti-Wolbachia Cell-Based Screen. The format is functional. The arrangement: scale not given: in the data most compounds retested in dose-response had high values. Conditions: 5 µM.
`O=C(Nc1cc(C(F)(F)F)c[nH]c1=O)C1CCCN1` (centres undefined): the “Percent Effect” value is on record as 84.36%. In the case of `CCN(CC)CCN1CCO[C@H]2[C@@H](OCc3ccccn3)CC[C@@H]21` it was -0.06843%; in that of `O=C(O)C(F)(F)F.O=C1[C@H]2CN(Cc3ccc(F)cc3)C[C@H]2CN1c1cncnc1`, -0.4188%.

As to `Cl.Cl.Fc1ccc2c(c1)C1(CCNCC1)CC2NC1CC1` (centres undefined), the “Percent Effect” value is on record as 108.3%. Next, `O=C(O)C(F)(F)F.O=C(O)C(F)(F)F.c1cnc(N2CC[C@@H]3CN(Cc4ccncc4)CCO[C@@H]3C2)nc1`: -13.84%.

As to `Cl.O=C(C1CC1)N1CCOC2(CCNCC2)C1`, the “Percent Effect” value was determined as 99.53%. In the case of `COCCN1CCC2(COCc3c(C)nc(N(C)C)nc32)C1` (centres undefined) it was 5.948%; in that of `Cc1ccccc1CC(=O)N1C[C@H]2CC[C@@H]1CN(Cc1cccnc1)C2`, 5.499%. Next, `O=C(O)C(F)(F)F.O=C(O)C(F)(F)F.O=C1[C@H]2CN(Cc3ccncc3)C[C@H]2CN1c1cncnc1`: -1.722%; `O=C(Cc1ccccn1)N1C[C@H]2CN(Cc3ccccn3)C[C@H]2C1`: 97.89%; `COCCN1CCN(S(C)(=O)=O)Cc2cccnc21`: 94.34%.

For the compound `CC(C)NC(=O)[C@H]1C[C@@H]2[C@@H](C1)OCCN2Cc1cccnc1.O=C(O)C(F)(F)F.O=C(O)C(F)(F)F`, the “Percent Effect” value is listed as 1.72%. In the case of `CN(C)CCN(C)C(=O)Cc1ccc2c(c1)OCCO2.O=C(O)CC(O)(CC(=O)O)C(=O)O` it was 107.5%.

Regarding `CC(Cn1cccn1)NCc1csc(-c2cccs2)n1` (centres undefined), the “Percent Effect” value stood at 1.256%. Next, `Cl.O=C(N1CCOCC1)N1CCC2(CCNC2)C1` (centres undefined): -12.19%.

In the case of `O=S(=O)(NC[C@H]1C[C@@H]2CCN1C[C@@H]2CN1CCCCC1)c1ccccc1`, the “Percent Effect” value is listed as -3.393%. In the case of `COc1ccc(CC(=O)N2CCN(Cc3ccco3)C[C@@H]2C)cc1` it was 137.5%. With `O=c1[nH]ccn1CCCN1CC=C(c2cnn(-c3ccccc3)c2)CC1`, the “Percent Effect” value is reported as 2.052%. Regarding `CCOC(=O)[C@@H]1[C@@H](c2ccccc2)CN2CCN(S(C)(=O)=O)C[C@H]12`, the “Percent Effect” value is 100.2%. In the case of `CCC(=O)N1CCN(Cc2cnc(C)nc2)[C@H]2CS(=O)(=O)C[C@H]21`, the “Percent Effect” value is given as 99.52%. Next, `CNC(=O)c1ccc2c(c1)C1(CCN(C(C)C)CC1)C(=O)N2.O=C(O)C(F)(F)F`: 95.47%.

On to `Cc1ccc2c(c1)C1(CCNCC1)CC2NC1CC1.Cl.Cl` (centres undefined), for which the “Percent Effect” value is on record as 133.8%. In the case of `CCOC(=O)[C@@H]1[C@@H](c2ccccc2)CN2CCN(C(=O)N(C)C)C[C@H]12` it was 91.13%. On to `CCN1CCC2(COCc3c(C)nc(N(C)C)nc32)C1` (centres undefined), for which the “Percent Effect” value is 108.4%. In the case of `CC(=O)NC[C@H]1C[C@@H]2CCN1C[C@@H]2c1cc(-c2cccs2)nn1C` it was -4.622%; in that of `C[C@@H]1CN(C2CCOC2)C[C@]12CCN(c1cccnc1)C2=O.O=C(O)C(F)(F)F.O=C(O)C(F)(F)F` (some centres undefined), 8.884%. Next, `CCCN1CCC2(Cc3ccccc3NC2=O)C1` (centres undefined): -12.05%. Next, `O=C(C1CCCCC1)N1C[C@@H]2CCNC[C@@H]21`: -27.82%; `O=C(O)C(F)(F)F.c1cnc(N2CCO[C@H]3CN(Cc4csnn4)C[C@H]32)nc1`: -24.49%; `c1coc(CN2CC[C@@H]3O[C@@H](COCc4ccncc4)CC[C@@H]32)c1`: 67.65%.

Regarding `Cc1nnsc1CN1C[C@H]2CC[C@@H]1CN(Cc1ccccn1)C2`, the “Percent Effect” value was -5.416%. In the case of `O=S1(=O)CCC(n2cc(C3=CCN(CCN4CCCCC4)CC3)cn2)C1` (centres undefined) it was 5.738%; in that of `O=C(O)C(F)(F)F.O=C(O)C(F)(F)F.O=C(O)C(F)(F)F.c1cncc(CN2CCO[C@H]3[C@H](OCCN4CCCC4)CC[C@@H]32)c1`, 103%; in that of `c1cc(COC[C@@]23CCC[C@@H]2CN(C2CCOCC2)C3)ccn1`, 95.49%.

As to `CCN(CC)CCN1CCO[C@H]2[C@@H](OCc3ccncc3)CC[C@@H]21.O=C(O)C(F)(F)F.O=C(O)C(F)(F)F.O=C(O)C(F)(F)F`, the “Percent Effect” value is reported as 3.809%. In the case of `NC(=O)C1CN(C(=O)Cc2cccnc2)CCN(C2CCOCC2)C1` (centres undefined) it was 108.4%; in that of `O=C(C[C@@H]1COC[C@H]2CN(Cc3cccnc3)C[C@@H]12)NCC1CC1.O=C(O)C(F)(F)F.O=C(O)C(F)(F)F`, 115.9%. In the case of `Cn1cc(CN2CC[C@@H]3[C@@H]2CCN3C(=O)Cc2cccc(F)c2)cn1.O=C(O)C(F)(F)F` it was -1.291%; in that of `Cc1ncsc1CN1C[C@H](OCc2ccncc2)[C@H]2OCCC[C@H]21.O=C(O)C(F)(F)F.O=C(O)C(F)(F)F`, -13.88%.

As for `Cl.O=C(C1CC1)N1CC2(CCNCC2)C1`, the “Percent Effect” value is recorded as -2.925%. Next, `COC(=O)NCC1CCC2(CCNCC2)O1.Cl` (centres undefined): -32.05%; `Cc1noc(C)c1CN1CCO[C@H]2[C@H](Oc3ccccn3)CC[C@@H]21.O=C(O)C(F)(F)F.O=C(O)C(F)(F)F`: -5.059%; `O=C(COc1ccccc1)N1C[C@@H](O)[C@H](N2CCCC2)C1.O=CO`: 3.295%.

As for `CC(C)(C)NC(=O)CNc1ccc(C#N)c(C(F)(F)F)c1`, the “Percent Effect” value is recorded as 3.351%. In the case of `Cc1[nH]c2c(C)cccc2c1CC(=O)N(C)CCN(C)C.O=C(O)CC(O)(CC(=O)O)C(=O)O` it was 103%. Next, `CCN(CCc1ccccc1)Cn1nc(C)c2c(C)onc2c1=O`: 9.974%; `Cc1ccc(-c2ccnc3cc(CC(=O)N4CCN(C)CC4)nn23)cc1`: 99.35%; `O=C(O)C(F)(F)F.O=C(O)C(F)(F)F.c1cncc(CO[C@H]2CO[C@@]3(CCN(Cc4ccoc4)C3)C2)c1`: -6.874%.

As to `Cn1cnc(S(=O)(=O)N2C[C@H]3CN(Cc4ccccn4)C[C@H]3C2)c1.O=C(O)C(F)(F)F.O=C(O)C(F)(F)F`, the “Percent Effect” value is 1.449%.

With `CC(C)(C)n1cc(C2=CCN(CCc3ccccc3)CC2)cn1`, the “Percent Effect” value turned out to be -9.314%. In the case of `Cc1ccccc1C1(CN)CCOCC1` it was 1.37%. Next, `Cc1ncsc1CN1C[C@@H](OCc2ccncc2)[C@H]2OCCC[C@H]21.O=C(O)C(F)(F)F.O=C(O)C(F)(F)F`: -3.825%; `Cc1nc(CN2CCN3C[C@H](Oc4cncnc4)C[C@H]3C2)cs1.O=C(O)C(F)(F)F.O=C(O)C(F)(F)F`: 123.6%; `CNC(=O)C1CCC2(CCNCC2)C1.O=C(O)C(F)(F)F` (centres undefined): 1.559%. Next, `O=S(=O)(c1cccc(Cl)c1)N1C[C@@H]2CCN[C@@H]2C1`: -5.104%; `Fc1cccc(O[C@@H]2C[C@H]3CN(Cc4ccccn4)CCN3C2)c1.O=C(O)C(F)(F)F.O=C(O)C(F)(F)F`: -1.961%. For the compound `O=C(NCc1cccnc1)[C@H]1CN2CCC1C[C@@H]2Cn1cc(CO)nn1` (some centres undefined), the “Percent Effect” value is 4.498%. Next, `CC(C)=CCN1C[C@H]2CC[C@@H]1CN(C(=O)CSc1ccncc1)C2`: 19.74%; `CC(Cn1cccn1)NCCS(=O)(=O)c1ccccc1` (centres undefined): -1.056%; `COC[C@H]1CC[C@@H]2[C@@H](CCN2Cc2ccco2)O1.O=C(O)C(F)(F)F`: 137.5%.

As to `O=C(O)C(F)(F)F.O=C(O)C(F)(F)F.c1ccc(COC[C@H]2CC[C@H]3[C@H](CCN3Cc3cccs3)O2)nc1`, the “Percent Effect” value is listed as 0.5679%. In the case of `CN(C)C(=O)c1ccc(-c2cccc3c2CCNC3)cc1` it was 85.47%; in that of `O=C(c1ccncc1)N1CCN2C[C@H](Oc3cncnc3)C[C@H]2C1`, 8.644%; in that of `Cc1noc(C)c1C(=O)N1CCC2(CC1)c1nc[nH]c1CCN2C`, 14.77%. Next, `CCOC(=O)CN1C[C@@H]2OCCN(c3ncc(F)cn3)[C@@H]2C1`: 86.46%; `Cc1nc(N2C[C@H]3CNC[C@H]3C2)c2sccc2n1`: 3.045%; `CN(C)C(=O)C1CCC2(CCNCC2)C1.O=C(O)C(F)(F)F` (centres undefined): -33.97%. Next, `c1ccc(CCN2CCOC3(CCc4ccccc43)C2)nc1` (centres undefined): -3.634%; `O=C(O)C(F)(F)F.O=C(O)C(F)(F)F.c1ccc(OC[C@]23COC[C@H]2CN(Cc2ccoc2)C3)nc1`: -16.38%. As to `Cc1n[nH]c2c1C(c1ccc(O)c(Cl)c1)SCC(=O)N2` (centres undefined), the “Percent Effect” value is 5.211%.

As to `CCc1nc(CNC(C)Cn2cccn2)cs1` (centres undefined), the “Percent Effect” value is recorded as 2.575%. In the case of `O=C(COc1cccc(F)c1)N1C[C@@H](O)[C@H](N2CCCC2)C1` it was -2.251%; in that of `CC(C)CN1CCC2(CC1)C(=O)Nc1ccc(C(=O)NC(C)C)cc12.O=C(O)C(F)(F)F`, 99.87%; in that of `COCCNC(=O)[C@H]1CN2CCC1C[C@@H]2Cn1cc(C(C)(C)C)nn1` (some centres undefined), -20.26%.

With `CNCC[C@H]1CC(C)(C)Oc2ccc(C)cc21`, the “Percent Effect” value turned out to be 99.82%. As for `COc1cccc(CNC(C)Cn2cccn2)c1OC.Cl` (centres undefined), the “Percent Effect” value is 8.103%. In the case of `CC(=O)c1cc(CC(=O)N2CCN(CCOc3ccccc3)CC2)cs1` it was -5.45%. With `O=C(O)C(F)(F)F.O=C(O)C(F)(F)F.c1ccc(O[C@@H]2CN(Cc3nccs3)[C@@H]3CCCO[C@@H]32)nc1`, the “Percent Effect” value was found to be -2.827%. Next, `Cc1nnc(N2CCNCC2)c(C(N)=O)c1C`: -61.72%; `Cl.O=C(Nc1ccccc1)C1=NOC2(CCNCC2)C1`: -4.719%. In the case of `Cn1ccc(CN2CCCC23CCNCC3)n1` it was -9.611%; in that of `O=C(O)C(F)(F)F.O=C(O)[C@]12CCCN(C3CCOC3)C[C@H]1CN(c1ncccn1)C2` (some centres undefined), 103.8%; in that of `O=C(C1CC1)N1CCN2C[C@H](c3ccccc3)[C@@H](CO)[C@H]2C1`, 105.4%. Consider `Cn1cc(CN2C[C@@H]3OCCN(c4ncccn4)[C@@H]3C2)cn1.O=C(O)C(F)(F)F.O=C(O)C(F)(F)F`, for which the “Percent Effect” value is 9.697%. Regarding `CC(C)CN1CCC2(CC(C(=O)NCc3cccnc3)=NO2)C1` (centres undefined), the “Percent Effect” value was -7.517%.

With `CN(C)c1ncc2c(n1)C1(CCN(Cc3cccnc3)C1)COC2` (centres undefined), the “Percent Effect” value is given as -5.079%. In the case of `COCCO[C@@H]1C[C@H]2CN(C(=O)c3ccc(C)nc3)CCN2C1` it was -21.72%. Consider `CNC(=O)[C@H]1C[C@@H]2CN(C(=O)c3ccncc3F)C[C@@H]2N1C`, for which the “Percent Effect” value is recorded as 2.311%. Consider `Cc1cccc(CN2CCN(C(=O)N(C)C)[C@@H]3CS(=O)(=O)C[C@@H]32)n1`, for which the “Percent Effect” value came out at -5.175%.
